This is part of a sample that, as a whole, favours compounds with a hit. Of some 83,000 tested, about 20% had one in any assay.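 Activity criterion: percent growth below 10, measured after cells in 96-well plates were exposed to a single compound concentration for 48 hours.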 Unmarked numbers belong to inactive results. Active and inactive are the calls of the source.

The test system of this assay is NCI/ADR-RES ovarian. Description: NCI-60 one-dose screen, 48 h (100 = growth as untreated, 0 = no growth, -100 = all killed). Conditions: 10 µM unless noted. Here is the method: Growth inhibition of the NCI/ADR-RES human […] tumor cell line is measured as a screen for anti-cancer activity. Cells are grown in 96 well plates and exposed to the test compound for 48 hours. Compounds are tested at a single concentration, which is 10^-5 M for most compounds. The reported endpoint is percent growth (GI% or GIPRCNT), where numbers from 0 - 100% represent growth inhibition, and numbers from -100% - 0 represent cell death. For example, a value of 40 represents 60% growth inhibition. A value of 0 means no net growth occurred over the course of the experiment. A value of -40 indicates 40% of cells at the beginning of the experiment died by the end of the experiment. A value of -100 means all cells are dead at the end of the experiment.
NCI-60 Human Tumor Cell Lines Screen was performed using the standard one-dose NCI protocol, which is described in more detail at https://dtp.cancer.gov/discovery_development/nci-60/default.htm.
Compounds with GIPRCNT values below 10 were considered active. Activity score was based on GIPRCNT using the following formula: […]
Score is 0 for GIPRCNT values of 100 or above, 50 for GIPRCNT values of 0, and 100 for GIPRCNT values of -100.
Turning to `COc1cnc2c(c1)C(=O)c1c-2n(CCCN2CCCC2)c(=O)c2cc([N+](=O)[O-])ccc12`, the growth was -20.2% (active).
Consider `CSc1[nH]c2ncnc(N)c2c1C#N`, for which the growth was 86.1%.
For the compound `CN[C@@]12CC3(C=CC(=O)C=C3)O[C@]1(Cc1ccc(OC)cc1)N(C)C(=O)N2`, the growth is 61.7%.
As to `CCN(CC)CCCC(C)N/C(=C1\C(=O)NC(=O)\C1=C(/NC(C)CCCN(CC)CC)c1cccc(OC)c1)c1cccc(OC)c1` (stereo not given), the growth is 2.36% (active).
For `O=C1NC(=O)C(CC(=O)n2c(-c3ccccc3)nc3ccccc32)C(=O)N1`, the growth is 103%.
Consider `C=CC[N+]1(CC)CCN=C1CCCCCCCCCCCCCCCCC` (stereo not given), for which the growth is -21.6% (active).
Take `CC(C)(C)n1cc(-c2ccnc(NCCCNS(=O)(=O)c3cccc4ccccc34)c2)c(-c2cccc(O)c2)n1`: the growth was 36.5%.
Under `CC(C)c1c(C(=O)Nc2ccccc2)c(-c2ccccc2)c(-c2ccc(F)cc2)n1CC[C@@H]1CC=CC(=O)O1` stands -1.87% (active).
For the compound `CCOC(=O)/C=C/c1ccc(C(=O)OCC)[nH]1`, the growth was 8.24% (active).
The same measure for `O=C1c2ccccc2-c2nccc3cc(Cl)nc1c23`: 69%; for `COc1cccc(-c2nc3sccn3c2-c2ccnc(NCCCNS(=O)(=O)c3ccc(Cl)cc3)c2)c1`: 26.9%; for `COc1ccc(S(=O)(=O)NCCCNc2nccc(-c3c(-c4cccc(N)c4)nc4sccn34)n2)cc1`: 94.7%.
The same measure for `Cc1[nH]n(-c2ccccc2)c2nc3nncc3c(-c3ccc(Cl)cc3)c12`: 93.6%; for `CN(C)CC(=O)Nc1ccc(Cn2nnc3c2C(=O)c2nnn(Cc4ccc(NC(=O)CN(C)C)cc4)c2C3=O)cc1`: 88.6%; for `COc1ccc2nc3cc(Cl)ccc3c(N3CCN(c4ccnc(N5CCOCC5)n4)CC3)c2c1`: 73.2%.
In the case of `O=C(NC(Cc1ccccc1)C(=O)CCl)OCc1ccccc1` (stereo not given), the growth is 75.1%.
Turning to `CC(=O)Oc1ccc(Nc2c3ccccc3nc3ccccc23)cc1`, the growth was 23.8%.
Regarding `CN(C)CCCC(=O)Nc1ccc(Cn2nnc3c2C(=O)c2nnn(Cc4ccc(NC(=O)CCCN(C)C)cc4)c2C3=O)cc1`, the growth is 108%.
The same measure for `CCOC(=O)c1cnc2ccc(Br)cc2c1Nc1cccc(S(=O)(=O)NC)c1`: 80.4%; for `O=C1C(Cl)=C(Cl)C(=O)c2c1nc1n2CCCC1`: 93.5%.
On to `COc1c(Cl)cc(Cl)cc1Cl`, for which the growth is 112%.
For `Oc1ccc(Nc2nccc(-c3ccc4ccccc4c3)n2)cc1`, the growth is 14.7%.
As for `COc1cc(/C=N\NC(=O)CN2CCN(c3cc4c(cc3F)c(=O)c(C(=O)N/N=C/c3ccc(O)c(OC)c3)cn4C3CC3)CC2)ccc1O`, the growth was 99.9%.
Consider `COC(=S)SCN(CSC(=S)OC)c1ccc(Cl)cc1`, for which the growth was 79.1%.
As to `Cc1ccc(Nc2nc(N)nc(Nc3ccc4ccccc4c3)n2)cc1`, the growth was 30.6%.
On to `CN1CCN(Cc2ccc(NC(=O)c3[nH]ncc3Nc3ncnc4c3CCC4)cc2)CC1`, for which the growth is 71.7%.
As for `CC(C)[C@@H]1CC[C@]2(C(=O)NCCCCN=C(N)N)CC[C@]3(C)[C@H](CC[C@@H]4[C@@]5(C)CCC(=O)C(C)(C)[C@@H]5CC[C@]43C)[C@@H]12`, the growth is 101%.
For `O=C(Nc1nc(-c2ccccc2)cc(-c2ccc(Cl)cc2)n1)c1ccncc1`, the growth is 89.1%.
The same measure for `COc1ccc(-c2csc(NC(=O)CN3CCN(c4cc5c(cc4F)c(=O)c(C(=O)O)cn5C4CC4)CC3)n2)cc1`: 60.7%; for `CNCCCn1c2c(c3ccc([N+](=O)[O-])cc3c1=O)C(=O)c1cc(OC)cnc1-2`: -28.8% (active); for `Fc1ccc(Cc2ccc(F)cc2)cc1`: 101%.
The same measure for `Cc1nn(-c2ccccc2)c2nc(C)n(-c3ccc(Br)cc3)c(=O)c12`: 3.19% (active).
Take `O=C1Nc2ccc(Br)cc2C12CC(c1ccccc1)=NN2` (stereo not given): the growth is 40.8%.
For the compound `CCCCOc1ccc(NC(=O)n2nc(NC(C)=O)c3cc(NC(C)=O)ccc32)cc1`, the growth was 105%.
For `COc1ccc(-c2cn3c(ccc4ccccc43)n2)cc1`, the growth is 96.3%.
Turning to `O=C(CN1CCN(c2cc3c(cc2F)c(=O)c(C(=O)N/N=C/c2ccccc2)cn3C2CC2)CC1)N/N=C\c1ccccc1`, the growth is 77.1%.
With `CC1=C(NCCN2CCCC2)C(=O)c2c(OCc3cccc(Cl)c3)cccc2C1=O`, the growth is 78.7%.
As to `CCC(c1ccc(O)cc1)C(CC)c1ccc(O)c(F)c1` (stereo not given), the growth was 81.8%.
As to `CCOC(=O)c1cnc2cc(Cl)c(F)cc2c1Nc1cccc(NS(C)(=O)=O)c1`, the growth is 81%.
As to `COc1cc(C(=O)/C=C/c2c(C)n([O-])c3ccc(C)cc3[n+]2=O)cc(OC)c1OC`, the growth is 81.2%.

For the origin of these results see PubChem BioAssay (NCI).
